NPC1 promoter act: qHTS Assay for NPC1 Promoter Activators; Huh7 NPC1 promoter luciferase reporter, 24 h; Potency, µM (series often up to 9.22 µM), usual class: activators; 320,000 compounds, 2.4% hits; AID 485313, 2010; further: nearly all actives have a fitted effect of over 60% in size
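Luminescence read-out of NPC1 promoter-driven luciferase in stably transfected Huh7 cells; compounds delivered in DMSO and left 24 h at 37C, 5% CO2, qHTS titration format.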
ELG1 genotoxic: qHTS screen for small molecules that induce genotoxicity in human embryonic kidney (HEK293T) cells expressing luciferase-tagged ELG1. HEK293T ELG1-luciferase reporter, luminescence, 16 h. Potency, µM (doses to about 46 µM), most hits filed as activators. 330,000 compounds, 1.3% hits; further: nearly all actives have a fitted effect of over 60% in size
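Reporter readout depends on ELG1 protein level, which increases with genetic stress. After 16 hr compound exposure at 37 °C, luciferase activity was quantified using ONE-Glo.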
Rab9 prom act: qHTS Assay for Rab9 Promoter Activators | Huh7 Rab9 promoter-luciferase reporter, luminescence, 24 h | Potency, µM (doses to about 9.22 µM), actives largely listed as activators | 320,000 compounds, 2.8% hits | AID 485297, 2010; further: nearly all actives have a fitted effect of over 60% in size
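Huh7 reporter line, Rab9 promoter upstream of luciferase. Compound exposure 24 h at 37 °C in reduced-serum medium with 10% FBS. Read-out: luminescence.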
FLuc modulator: qHTS profiling assay for firefly luciferase inhibitor/activator using purifed enzyme and Km concentrations of substrates (counterscreen for miR-21 project) | Luciferin 4-monooxygenase (Photinus pyralis), P08659 | purified FLuc, Km substrates, luminescence inhibition | Potency, µM (series often up to 57.5 µM), most hits filed as inhibitors | 360,000 compounds, 6.9% hits | AID 588342, 2011; further: nearly all actives have a fitted effect of over 55% in size
Target sequence (P08659 whole entry, looked up): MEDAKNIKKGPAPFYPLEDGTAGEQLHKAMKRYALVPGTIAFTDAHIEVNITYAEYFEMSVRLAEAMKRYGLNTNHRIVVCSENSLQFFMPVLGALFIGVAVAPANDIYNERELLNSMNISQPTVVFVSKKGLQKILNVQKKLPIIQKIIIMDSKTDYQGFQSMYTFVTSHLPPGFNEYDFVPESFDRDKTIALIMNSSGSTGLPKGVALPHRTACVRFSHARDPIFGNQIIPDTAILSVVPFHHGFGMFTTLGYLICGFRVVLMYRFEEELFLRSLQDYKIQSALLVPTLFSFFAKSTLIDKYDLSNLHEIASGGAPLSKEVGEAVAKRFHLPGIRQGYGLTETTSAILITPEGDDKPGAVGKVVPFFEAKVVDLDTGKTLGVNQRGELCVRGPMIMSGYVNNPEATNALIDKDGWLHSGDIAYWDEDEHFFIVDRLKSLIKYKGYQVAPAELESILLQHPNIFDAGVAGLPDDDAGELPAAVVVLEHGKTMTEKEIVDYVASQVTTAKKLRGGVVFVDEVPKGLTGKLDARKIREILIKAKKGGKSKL
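Purified P. pyralis luciferase (10nM final) with 10uM D-luciferin and 10uM ATP (Km levels) in 50mM Tris acetate pH 7.5, 10mM Mg acetate, 0.01% Tween-20, 0.05% BSA; qHTS 6-point titration, ~60 µM downward; luminescence read.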
KinaseGlo FLuc: Counterscreen for Luciferase (Kinase-Glo TM) Inhibition; Luciferin 4-monooxygenase (Photuris pensylvanica), Q27757; Kinase-Glo luciferase, ATP luminescence, 8 min; Potency, µM (titrated, usually from 38.3 µM), most hits filed as inhibitors; 200,000 compounds, 0.28% hits; AID 1379, 2008; further: nearly all actives have a fitted effect of over 60% in size
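Light output from Kinase-Glo luciferase with luciferin and 10 uM ATP in 50 mM imidazole pH 7.2, KCl, MgCl2, Tween 20, BSA; compound pin-delivered, 8-min ambient incubation, then luminescence read.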
SMN2 splice up: qHTS Assay for Enhancers of SMN2 Splice Variant Expression; HEK293 SMN2-luciferase splicing reporter, luminescence, 30-36 h; Potency, µM (series often up to 46.1 µM), actives largely listed as activators; 210,000 compounds, 2.8% hits; further: nearly all actives have a fitted effect of over 55% in size
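HEK293 cells carry an SMN2 […]–luciferase reporter in which exon 7 inclusion puts luciferase in frame. Cells were plated 10-12 h before compound addition, then incubated 30-36 h at 37C. ONE-Glo luminescence was read; sodium butyrate at 4.5 mM final served as control.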
Hits are given with their value; – = inactive; ? = inconclusive; · = no result given; ! = not active in a repeat; [ ] = another dose, or the depositor's remark. Compounds with a hit are over-represented: about 7.5% of the library has one in this group of screens. The call rests on the fitted dose curve; in most records, active means well fitted curve in the direction sought with a large enough effect; inconclusive means small, poorly fitted or top-dose-only effect, or another doubt; inactive means no such curve, though single readings can be large; an effect the other way counts as inactive or inconclusive.

SMILES | NPC1 promoter act | ELG1 genotoxic | Rab9 prom act | FLuc modulator | KinaseGlo FLuc | SMN2 splice up
CN(C)S(=O)(=O)c1cccc(NC(=S)N/N=C/c2ccco2)c1 | – | – | – | ? | · | ·
O/N=C(/CCc1ccccc1)c1ccc2c(c1)OCCO2 | 4µM | 21µM | 2.8µM | 13µM | – | 16µM
CC1CCC(NC(=O)COC(=O)CNC(=O)c2ccc3ccccc3c2)CC1 (configuration not stated) | – | – | – | ? | · | ·
COc1ccc(N2CCN(C(=O)c3ccc4nc(N5CCCCC5)sc4c3)CC2)cc1 | – | 23.1µM | – | ? | – | –
COc1cc(C2C(C(C)=O)=C(O)C(=O)N2Cc2ccccc2)ccc1O (configuration not stated) | – | – | – | – | · | ·
Cc1ccccc1OCC(=O)N/N=C/C=C/c1ccccc1 | – | – | – | – | – | –
CC(C)CN(/C=N/c1sc2c(c1C#N)CCCCC2)CC(C)C | – | – | – | – | – | –
CCCOc1ccc(NC(=O)CC2C(=O)N(c3cccc(C)c3)C(=O)N2CCc2ccncc2)cc1 (configuration not stated) | · | · | · | – | · | ·
CNc1ccccc1C(=O)OCC(=O)c1ccccc1 | – | – | – | 7.6µM | – | ?
CN1/C(=C\C(=O)c2cccnc2)Sc2ccccc21 | 2.51µM | ? | 2.24µM | 9.53µM | – | 14.1µM
COc1ccc(C(=O)NNC2=NS(=O)(=O)c3ccccc32)cc1OC | – | – | – | 15µM | · | ·
Cc1cc2nn(-c3ccccc3)nc2cc1NC(=O)c1cccs1 | ? | ? | 2µM | 6µM | – | ?
C=CCn1c(C)nnc1SCC(=O)Nc1cc(S(=O)(=O)N2CCCC2)ccc1Cl | – | – | – | – | · | ·
CSc1nnc(-c2ccccc2)o1 | – | – | – | – | – | –
N/C(CS(=O)(=O)c1ccccn1)=N\OC(=O)c1ccc(Cl)cc1 | – | – | – | – | · | ·
CCc1nc(SCC(=O)NCCc2ccccc2)c2oc3ccccc3c2n1 | – | – | – | – | – | –
CCn1c(-c2ccccc2)csc1=Nc1ccc(O)cc1 | 2.82µM | ? | 2.24µM | 8.49µM | – | ?
Cc1cc(C)c2c(c1)N[C@H](c1cccs1)[C@@H]1CCO[C@H]21 | – | – | – | – | · | ·
Cc1[nH]n2c(=O)c3c(nc2c1-c1ccc(Cl)cc1)CCC3 | – | – | – | – | – | ·
COc1cccc(-c2nnc(-c3ccccc3NC(=O)c3ccc(C(C)(C)C)cc3)o2)c1 | – | – | – | 2.39µM | · | ·
Cc1ccccc1C(=O)N/N=C/c1ccncc1 | – | – | – | ? | – | –
CC(C)Oc1ccc(C(=O)NC(=S)Nc2ccc(Cl)c(C(=O)O)c2)cc1 | ? | ? | ? | 16.9µM | · | ·
Clc1cccc(-c2ccc(C3Nc4cccc5cccc(c45)N3)o2)c1 | · | – | · | · | · | ·
FC(F)Sc1ccc(NC(=S)NC2CCCCC2)cc1 | – | ? | ? | 11µM | – | ?
Cc1ccccc1CNC(=O)C1CCN(c2nn3cc(-c4ccc(F)cc4)nc3s2)CC1 | · | · | · | – | · | ·
SMILES | NPC1 promoter act | ELG1 genotoxic | Rab9 prom act | FLuc modulator | KinaseGlo FLuc | SMN2 splice up
c1ccc(Nc2ccnc(Nc3ccccc3)n2)cc1 | 2.5µM | ? | ? | 1.9µM | · | ·
Cc1cc(C)c2c(N)c(C(=O)NCC3CCCCC3)sc2n1 | ? | 11.2µM | ? | 23.9µM | – | 11.2µM
Cc1ccc(C(=O)C(C)OC(=O)c2ccccc2[N+](=O)[O-])cc1 (configuration not stated) | 0.89µM | 7.3µM | 1.6µM | 1.1µM | – | 13µM
O=C(O)c1ccc(Cl)c(S(=O)(=O)Nc2ccccc2)c1 | · | · | · | · | – | ·
Cn1c(=O)n(C)c2cc(/C=C3/SC(=O)N(CC(=O)N4CCOCC4)C3=O)ccc21 | – | ? | – | – | – | –
CC(=O)c1c(C(C)=O)c(C)n(NC(=O)c2ccncc2)c1C | – | – | – | – | – | 25µM
Cn1c2cc(B(O)O)sc2c2cnn(Cc3c(F)cccc3F)c(=O)c21 | – | · | – | – | · | ·
O=C(CN1C(=O)NC2(CCCC2)C1=O)Nc1cc(S(=O)(=O)N2CCOCC2)ccc1OCC(F)(F)F | – | – | – | – | · | ·
O=C(OCC(=O)N1CCCC1)c1ccccc1OCc1ccccc1 | – | ? | – | 16.9µM | – | 12.6µM
C=CCOc1ccc(C(=O)/C=C2/C(=O)Nc3ccccc32)cc1 | – | – | – | 1.5µM | · | ·
Cc1ccnc(NS(=O)(=O)c2ccc(NC(=O)c3nc(SC(C)C)ncc3Cl)cc2)n1 | · | · | · | ? | · | –
O=C(Nc1ccccc1C(=O)O)c1ccc(NC(=O)C2CCCCC2)cc1 | – | – | – | 9.5µM | · | ·
CCOC(=O)c1c(C)[nH]c(C(=O)OCc2ccccc2)c1C | 1.3µM | 1.8µM | 0.63µM | 2.1µM | · | ·
O=C(Nc1ccc(N2CCOCC2)cc1)c1c(F)cccc1Cl | – | – | – | – | – | –
O/C(=C\c1nc2ccccc2nc1/C=C(\O)c1ccccc1)c1ccccc1 | 3.16µM | – | 4.47µM | 1.07µM | – | ?
O=C(Nc1ccc(CN2CCOCC2)cc1)c1ccc(Cl)cc1 | ? | ? | ? | 17µM | · | ·
CC(C)N(CCC(=O)c1ccc2ccccc2c1)Cc1ccccc1 | – | – | – | – | – | –
O=C(c1cnn2c1NC(=C1CC1)C=C2C(F)F)N(C1CCCCC1)C1CCCCC1 | · | · | · | – | · | ·

Source: PubChem (National Center for Advancing Translational Sciences (NCATS))
